Displacement data for 60 compounds are collected here from PubChem BioAssay AID1018 (Sanford-Burnham Center for Chemical Genomics, 2008).

Among all 200,000 compounds or so, about 15 (0.007%) were called active. Rule as the data show it: active = displacement above about 50%; inactive = the rest. What follows is part of a selection rich in actives, with near analogues and random picks from the rest.

The target of the experiment is E3 ubiquitin-protein ligase XIAP (Homo sapiens) (UniProt P98170). As to the kind of experiment: XIAP antagonists, biochemical, IAP family, fluorescence polarization (AID 1018). The note with it: XIAP BIR domain, fluorescence polarization peptide displacement; at 20 µM; active compounds read high. (In fluorescence polarisation assays a small probe gives low polarisation when free and higher when bound to something large.)
Chain of E3 ubiquitin-protein ligase XIAP (Homo sapiens) (P98170 whole entry, looked up, the tested form may be a part): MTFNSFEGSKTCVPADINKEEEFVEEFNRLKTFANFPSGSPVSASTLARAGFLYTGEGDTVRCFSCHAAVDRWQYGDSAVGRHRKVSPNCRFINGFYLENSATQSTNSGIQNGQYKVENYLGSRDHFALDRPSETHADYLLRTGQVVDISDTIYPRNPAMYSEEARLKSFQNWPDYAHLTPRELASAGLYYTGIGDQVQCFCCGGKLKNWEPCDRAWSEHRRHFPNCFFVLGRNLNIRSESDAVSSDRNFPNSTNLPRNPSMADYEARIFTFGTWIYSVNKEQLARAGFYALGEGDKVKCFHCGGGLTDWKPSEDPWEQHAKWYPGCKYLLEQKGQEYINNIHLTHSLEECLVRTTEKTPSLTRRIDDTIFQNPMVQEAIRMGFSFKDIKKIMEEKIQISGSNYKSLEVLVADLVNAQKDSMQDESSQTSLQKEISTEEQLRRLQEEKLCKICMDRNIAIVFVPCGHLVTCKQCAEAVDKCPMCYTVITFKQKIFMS
With `O=C1NC2=C(CCc3ccccc32)C(c2ccccc2)N1` (stereo not given), the displacement was -5.4% (inactive).
For `Cc1cccc(OCC(=O)NNC(=O)c2cccs2)c1` the value was -3.8% (inactive); for `O=C(COc1cccc(NC(=O)c2cccc([N+](=O)[O-])c2)c1)c1ccc(Br)cc1`, -6.2% (inactive).
For `C[N+]1(CC(=O)OCCCc2ccccc2)CCCC1` the value was -9.6% (inactive); for `Cc1ccc(-n2c(-c3ccccc3)c[n+]3c2CCc2ccccc2-3)c(C)c1`, -4.9% (inactive).
With `CCC/C=N/NC(=O)c1ccc(F)cc1`, the displacement was -5.5% (inactive).
Take `Cc1cc(OCC(=O)C(C)(C)C)c2c(C)c(C)c(=O)oc2c1`: the displacement is -1.7% (inactive).
Turning to `C=CC(=O)NCCCc1cc(C(C)(C)C)c(O)c(C(C)(C)C)c1`, the displacement was -6.9% (inactive).
In the case of `CCC(C)(C(=O)NC1CCCC1)N(Cc1cccs1)C(=O)c1ccc2c(c1)OCO2` (stereo not given), the displacement was -5.3% (inactive).
For `O=C(Cn1cc2c(n1)CCCCC2)NC1CCN(Cc2ccccc2)CC1` the value was -4.9% (inactive).
With `COC(=O)c1cn(NC(=O)c2ccc3c(c2)OCO3)c(=O)c2ccccc12` the figure was -3.5% (inactive); with `CC(C)CNC(=O)NC(=O)COc1ncnc2sccc12`, -1.4% (inactive).
For `Cc1ccc(Cn2nnc3c(=O)[nH]c(C4CCN(S(=O)(=O)c5ccc(F)cc5)CC4)nc32)cc1` the value was 63.3% (active); for `CC1=C(C(=O)Nc2ccccc2)C(c2ccccc2[N+](=O)[O-])NC(=O)N1` (stereo not given), -1.5% (inactive).
With `O=C(CCCOc1ccccc1)Nc1ccc(S(=O)(=O)N2CCOCC2)cc1`, the displacement is -4.6% (inactive).
For `COc1ccc(OC)c(NC(=O)C23CC4CC(C2)CC(n2cnc(Br)n2)(C4)C3)c1` the value was -3.2% (inactive); for `CC(=O)C(C(C)=O)C1(O)C(=O)c2ccccc2C1=O`, -3.4% (inactive).
For `COc1cccc(C(=O)COc2cccc(NC(=O)c3cccc([N+](=O)[O-])c3)c2)c1` the value was -1.9% (inactive).
For `COC(=O)c1cc2c(-c3ccccc3)c(C)c3ccccn3c-2c1C(=O)OC` the value was 26% (inactive); for `Cc1cccc(S(=O)(=O)NCC2CCCO2)c1` (stereo not given), -6.3% (inactive).
With `CN(C)C(CNC(=O)Cc1cccc(C(F)(F)F)c1)c1ccco1` (stereo not given), the displacement is -10.8% (inactive).
On to `O=C(OCCC1Oc2cccnc2NC1=O)c1ccc(F)cc1` (stereo not given), for which the displacement was -2.6% (inactive).
With `CCOC(=O)c1c(C)[nH]c(C)c1C(=O)CSc1nnc(-c2ccncc2)n1C` the figure was -0.3% (inactive); with `Cc1ccc(Cn2cccc2C2=NC(C)CO2)cc1` (stereo not given), -0.2% (inactive).
With `CCOc1ccccc1NC(=O)c1nc[nH]c1C(=O)Nc1ccccc1OCC` the figure was -4.1% (inactive); with `CCN1/C(=C/c2ccc3cc(C)ccc3[n+]2CC)Sc2ccccc21`, -5.1% (inactive).
Take `N=C1C(c2ccccc2)=C(O)CN1c1ccccc1N1CCOCC1`: the displacement is -6.4% (inactive).
`Cc1nn2cc(-c3ncc(C(F)(F)F)cc3Cl)cnc2c1Br`: the displacement was -5.1% (inactive).
For `O=C(O)CCc1nc(-c2ccc(Cl)cc2)no1` the value was -3.7% (inactive).
With `Cn1nccc1C(=O)Nn1cnnc1` the figure was 1.6% (inactive); with `O=C(Cn1cc(CCO)nn1)N1CCNCC1`, -26.3% (inactive); with `O=c1[nH]nc(CNc2ccc(OC(F)(F)F)cc2)c2ccccc12`, -3.9% (inactive).
With `Cc1ccc(Sc2nc(C)cc(C)c2S(C)(=O)=O)cc1` the figure was -4.9% (inactive); with `CCOc1cccc2cc(C(=O)N3CCc4ccccc43)c(=O)oc12`, -88.7% (inactive); with `O=[N+]([O-])c1ccccc1OCCCN1CCOCC1`, -4.4% (inactive).
As for `O=C(CCCC(=O)OCC(Cl)=C(Cl)Cl)Nc1cccc(F)c1`, the displacement is -3.5% (inactive).
For `COC(=O)C(NNc1ccccc1C)(NC(=O)c1ccc(F)cc1)C(F)(F)F` (stereo not given) the value was -3.9% (inactive).
For `Cc1ccc(N2N=C(c3ccc(Br)cc3)CCC2=O)cc1` the value was -4.4% (inactive); for `CCCc1cc(=O)[nH]c(SCC(=O)N(CC)C2CCS(=O)(=O)C2)n1` (stereo not given), -4.4% (inactive); for `Cc1ccc(N/C(N)=N/c2nc(CSc3ccc(C)cc3)cc(=O)[nH]2)cc1`, 1.1% (inactive).
Regarding `COC(=O)c1c(Cl)c2n3ccccc3c(C)c(-c3ccccc3)c-2c1C(=O)OC`, the displacement is -0.6% (inactive).
For `CCOC(=O)N1CCC(N2Cc3cccc(C(=O)Nc4ccc(OC)c(OC)c4)c3C2=O)CC1` the value was 1.9% (inactive); for `CC(C)Oc1cccc(C(=O)C2CCCN(Cc3ccc4nonc4c3)C2)c1` (stereo not given), -5.9% (inactive).
With `O=c1c(Cc2ccc(F)cc2)c(O)ccn1CCc1ccccn1` the figure was -4.4% (inactive).
With `COc1ccccc1N(C)S(=O)(=O)c1ccc(C(=O)Nc2ccc3nc(C)sc3c2)cc1` the figure was 1.3% (inactive).
As for `Cc1ccc(C(NC(N)=O)c2ccccc2C)cc1` (stereo not given), the displacement is -1.9% (inactive).
For `COc1ccc(NC(=O)c2cc(OC)c(OC)cc2OC)c(S(=O)(=O)N2CCOCC2)c1` the value was -3.3% (inactive); for `COCCNC(=O)NC(=O)COC(=O)c1ccc2[nH]c3c(c2c1)CCCC3`, -1.1% (inactive); for `Cc1ccc(C(=O)Nc2ncc(C)s2)o1`, -3.4% (inactive).
For `Cc1ccccc1N(CC(=O)O)S(C)(=O)=O` the value was -4.6% (inactive).
For `Cc1cc(NC(=O)COn2nnc3ccc(Cl)cc32)no1` the value was -5.1% (inactive); for `CCOC(=O)C1=C(C)NC(=NC)SC1c1ccccc1` (stereo not given), -5% (inactive).
`COc1cc2nc(CN3CCN(S(=O)(=O)c4ccc(Cl)cc4)CC3)[nH]c(=O)c2cc1OC`: the displacement was -6.8% (inactive).
With `Cc1ccc(NC(=O)c2ccc(-n3cncn3)c([N+](=O)[O-])c2)cc1` the figure was -3.6% (inactive).
For `O=[N+]([O-])c1c(NCCO)cc(N2CCC3(CC2)OCCO3)c2nonc12` the value was -5.3% (inactive).
With `CCCc1cc(-c2n[nH]c(=S)n2CC)cs1` the figure was -5.7% (inactive); with `O=C(O)CCCNc1cc(N2CCC3(CC2)OCCO3)c2noc3c2c1C(=O)c1ccccc1-3`, 87.1% (active); with `CN1CCN(CC(O)COC(c2ccccc2)c2ccccc2)CC1` (stereo not given), -2.7% (inactive).
On to `O=C(COc1cccc(NC(=O)c2cccc([N+](=O)[O-])c2)c1)c1ccc(F)cc1`, for which the displacement was 59.8% (active).
Regarding `O=C(O)C(Cc1ccccc1)N1Cc2ccccc2C1=O` (stereo not given), the displacement was -8.8% (inactive).
